Compound activity from PubChem.
A selection: hits, their analogues and other compounds. The true share with any hit is near 13%.
Sfp PPTase inh: qHTS Assay for Inhibitors of Bacillus subtilis Sfp phosphopantetheinyl transferase (PPTase) | 4'-phosphopantetheinyl transferase ffp (Bacillus subtilis), Q9F4F7 | Biochemical Sfp PPTase activity, qHTS | Potency, µM, inactives show largest response in the series, negative = inhibition, usual class: inhibitors | hit rate 3.5% among 310,000 | AID 1490, 2009;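 also: the enzyme is Sfp with the accession as filed and its product quenches rhodamine fluorescence; potency is read from the fitted curve at half-maximal effect; 0% = enzyme reaction without inhibitor and -100% = no enzyme wells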
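Fluorescence-quenching assay: 15 nM Sfp-PPTase preincubated 15 min at room temperature with compound, then 5 uM rhodamine-CoA and 12.5 uM BHQ-2-labelled YbbR peptide added. Fluorescence (ex 525/em 598 nm) read at start and after 30 min; difference gives rate.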
LMNA splice mod: qHTS Assay for Modulators of Lamin A Splicing; HeLa LMNA splicing GFP/RFP minigene ratio, 48 h; Potency, µM (doses to about 46.1 µM), for the others: at the highest dose ratio change, negative = inhibition, hits mostly inhibitors; hit rate 0.01% among 200,000; active = well fitted inhibition curve with a large enough effect in the signal ratio, with a control signal flat, not every such curve was filed as active; inconclusive = small, poorly fitted or top-dose-only effect, or effect the other way, or a change in a side signal; the % refers to the signal ratio; also: potency is read from the fitted curve at half-maximal effect; % is scaled to controls: 0 for no effect and ±100 for the full control effect
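S3 HeLa stable clones carrying a lamin A-EGFP splicing minigene plus DsRed2 were seeded at 600 cells/well in Opti-MEM with 2% FBS, pin-dosed and incubated 48 h at 37°C. Acumen cytometry (488 nm) gave the GFP/RFP total-intensity ratio.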
G9a inh: qHTS Assay for Inhibitors of Histone Lysine Methyltransferase G9a; hit rate 8.8% among 350,000; Potency, µM (doses to about 102 µM), without a hit: top-dose activity, negative = inhibition, actives largely listed as inhibitors; Histone-lysine N-methyltransferase EHMT2 (Homo sapiens), Q96KQ7; G9a H3K9 monomethylation, AlphaScreen, 2 h; also: potency is read from the fitted curve at half-maximal effect; % is scaled to controls: 0 for no effect and ±100 for the full control effect; nearly all actives have a fitted effect of over 75% in size
Target sequence (Q96KQ7 913-1193 limits assumed): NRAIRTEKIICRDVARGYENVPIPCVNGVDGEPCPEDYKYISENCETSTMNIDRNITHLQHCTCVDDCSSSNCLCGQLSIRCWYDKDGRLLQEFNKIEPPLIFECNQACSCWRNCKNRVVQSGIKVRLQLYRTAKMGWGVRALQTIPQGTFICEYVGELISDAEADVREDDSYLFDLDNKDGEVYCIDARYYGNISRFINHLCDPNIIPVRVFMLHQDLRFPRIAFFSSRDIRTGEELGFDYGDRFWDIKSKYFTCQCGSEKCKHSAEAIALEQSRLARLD
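Chemiluminescent proximity detection of H3K9 monomethylation, read after 10 min bead incubation in the dark. Reaction: 20 nM G9a, 500 nM biotin-H3K9 peptide, 20 uM SAM cofactor, 2 h, room temperature, following 15 min enzyme-compound preincubation.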
KDM4E inh: qHTS Assay for Inhibitors of Human Jumonji Domain Containing 2E (JMJD2E) | JMJD2E catalytic domain, FDH-coupled NADH fluorescence (FDH is formaldehyde dehydrogenase) | Potency, µM (series often up to 57.1 µM), for the others: at the highest dose activity change, negative = inhibition, most hits filed as inhibitors | hit rate 1.6% among 230,000; active = well fitted inhibition curve with a large enough effect, not every such curve was filed as active; inconclusive = small, poorly fitted or top-dose-only effect, or another doubt; inactive = no such curve, though single readings can be large or run the other way;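 also: potency is read from the fitted curve at half-maximal effect; 0% = wells with enzyme and -100% = buffer wells without enzyme; nearly all actives have a fitted effect of over 50% in size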
Target sequence (B2RXH2 1-337 limits assumed): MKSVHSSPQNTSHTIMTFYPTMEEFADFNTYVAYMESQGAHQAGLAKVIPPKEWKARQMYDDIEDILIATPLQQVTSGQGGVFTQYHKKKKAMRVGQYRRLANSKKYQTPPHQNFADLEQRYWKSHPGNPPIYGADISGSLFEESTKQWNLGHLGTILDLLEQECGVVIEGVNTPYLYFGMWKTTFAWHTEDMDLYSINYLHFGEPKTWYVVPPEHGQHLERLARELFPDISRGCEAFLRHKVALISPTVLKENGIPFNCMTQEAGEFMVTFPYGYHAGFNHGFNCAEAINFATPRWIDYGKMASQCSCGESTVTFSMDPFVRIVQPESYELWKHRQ
ALDH1A1 block: qHTS Assay for Inhibitors of Aldehyde Dehydrogenase 1 (ALDH1A1); Potency, µM (highest dose often 75.3 µM), without a hit: at the top dose activity, negative = inhibition, most hits filed as inhibitors; Purified ALDH1A1, NADH fluorescence, propionaldehyde substrate; AID 1030, 2008; hit rate 7.3% among 220,000; active = well fitted inhibition curve with a large enough effect, not every such curve was filed as active; inconclusive = small, poorly fitted or top-dose-only effect, or another doubt; inactive = no such curve, though single readings can be large or run the other way;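 also: potency is read from the fitted curve at half-maximal effect; plate controls were no enzyme wells and a reference inhibitor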
miR-21 reporter: qHTS Assay for Modulators of miRNAs and/orActivators of miR-21; HeLa miR-21 FLuc reporter, luciferase, 48 h; Potency, µM (highest dose often 38.3 µM), without a hit: at the highest dose activity change, positive = activation, hits mostly activators; 340,000 tested, under 10 active; AID 2288, 2010;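 also: % of control where 0% means no effect; miR-21 action dims this reporter so a rising signal means less miR-21 action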
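Compounds were titrated across several concentrations (up to approximately 40 uM) and incubated 48 hours with HeLa miR-21-FLuc reporter cells (miR-21 target sequence downstream of FLuc, endogenous miR-21). Readout was firefly luciferase luminescence after lytic detection reagent.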
The depositor's hits bear a star; ? = inconclusive; · = no result given; ! = a repeat was not active; [ ] = remark or other dose. Unless noted, calls follow the shape of the dose curve; as a rule, active = well fitted curve in the direction sought with a large enough effect; inconclusive = small, poorly fitted or top-dose-only effect, or another doubt; inactive = no such curve, though single readings can be large; an effect the other way counts as inactive or inconclusive.

SMILES | Sfp PPTase inh | LMNA splice mod | G9a inh | KDM4E inh | ALDH1A1 block | miR-21 reporter
CCNC(=O)CC1C(=O)N(c2ccc(C)cc2)C(=O)N1Cc1ccc(C)cc1 (stereo unspecified) | · | · | -6.2%[59 µM] | · | · | 0.2%
O=[N+]([O-])c1cccc(C=Nc2cccc3ccccc23)c1O | 2.7% | · | · | · | · | 0.6%
CCCn1c(N)c(N(CCOC)C(=O)Cc2ccc(S(=O)(=O)N3CCOCC3)s2)c(=O)[nH]c1=O | · | · | 50.1µM* | · | · | ·
CCOc1ccc(NS(=O)(=O)c2ccc(OC)c(C)c2)cc1 | 10.8% | -1.8% | 19.5% | 4.1% | ? | -1.6%
CC(=O)NC(=S)Nc1ccc(N2CCOCC2)c(S(=O)(=O)Nc2cc(Cl)ccc2Cl)c1 | 17.3% | -16.4%[46 µM] | ? | 5.6% | 0.355µM* | -7.1%
CC(OC(=O)/C=C/c1ccc(Br)cc1)C(=O)N1CCOCC1 (stereo unspecified) | · | · | -25.2% | · | · | ·
O=C(CN1CCOc2ccccc21)NCc1ccco1 | ? | 14.2% | ? | 0.5% | 11.2µM* | -3.4%
CCn1c2ccccc2c(=O)c2ccccc21 | 4.0% | · | 3.5% | 2.4% | ? | -1.5%
CC(C)c1cccc(OCCN2CCCC2)c1 | -5.3% | · | 31.6µM* | · | · | -9.0%
Nc1c(C(=O)Nc2ccc(OC(F)(F)F)cc2)nnn1Cc1ccccc1 | · | · | 1.1%[59 µM] | · | · | -4.5%
CN(C)c1ccc(C2N(c3ccc(F)cc3)C(=O)C3CCCN32)cc1 (stereo unspecified) | -2.4% | 4.5% | -86.7% | -15.1% | 0.631µM* | 0.0%
CC(=O)c1cc(C#N)c(SCc2ccccc2)nc1C | -17.0% | 15.4% | 161.2% | -1.4% | 17.8µM* | -72.6%
Cc1ccc(C(=O)N[C@@H](C)CN2C3=NC[C@H](C(C)C)N3C[C@H]2Cc2ccc(O)cc2)cc1Br | 39.8µM* | · | ? | -3.7% | ? | 19.0%
O=[N+]([O-])c1cccc(/C=N/N2CCN(c3ccccn3)CC2)c1 | ? | ? | 31.6µM* | -7.0% | ? | -12.7%
O=C(Cc1n[nH]c(=O)c2ccccc12)Nc1cc(C(F)(F)F)ccc1-n1cncn1 | · | · | 35.5µM* | · | · | ·
CCC(C)Nc1ccc(NC(C)CC)cc1 (stereo unspecified) | · | · | 2.0%[0.501 µM] | · | 8.91µM* | ·
c1ccc(-c2csc(NC3=NCCCCC3)n2)cc1 | 0.1% | -9.6% | 13.9%[59 µM] | 0.3% | -2.2% | -54.3%
O=C(CN1C(=O)NC2(CCCc3ccccc32)C1=O)NCC(F)(F)F (stereo unspecified) | 15.1% | · | 15.8% | · | · | 3.4%
Cc1cccc(C)c1OCCCCN1CCCCC1 | -11.1% | · | 79.4µM* | · | · | -0.1%
Cn1c(=O)c2c(nc(CN3CCN(CCO)CC3)n2CCc2ccccc2)n(C)c1=O | 7.9% | · | 0.9% | 7.9% | 28.2µM* | 0.2%
O=S(=O)(NC1=NCCCCC1)c1ccc2sc(NS(=O)(=O)c3ccc4ccccc4c3)nc2c1 | -22.7% | · | · | -2.2% | · | 8.8%
O=C(c1cc2ncc(Br)cn2n1)N1CCN(C(=O)c2ccco2)CC1 | 4.0% | 28.2% | -30.3%[12.7 µM] | -2.3% | 25.1µM* | -3.2%
COc1cccc(C(=O)Nc2c(C(=O)c3ccc(F)cc3)oc3ccccc23)c1 | · | · | 4.8%[59 µM] | · | · | -1.3%
COc1ccc([C@@H]2CNC(=O)C2)cc1OC1CCCC1 | -29.8% | ? | 25.7%[21.5 µM] | -4.1% | ? | ·
CCOc1cccc(OCCCCN2CCCCC2)c1 | ? | 4.3% | 8.91µM* | -19.5% | ? | -3.1%
SMILES | Sfp PPTase inh | LMNA splice mod | G9a inh | KDM4E inh | ALDH1A1 block | miR-21 reporter
Cc1ccc(NC(=O)CCn2c(=S)oc3ccccc32)cc1F | -1.2% | · | 3.7% | · | · | -0.5%
NS(=O)(=O)c1cccc(NS(=O)(=O)c2ccc(/C=C/C(=O)O)cc2)c1 | 20.8% | · | -0.1% | -3.5% | · | -0.7%
COCCn1nnnc1C(c1cc2cc(OC)c(OC)cc2[nH]c1=O)N1CCN(c2ccc(O)cc2)CC1 (stereo unspecified) | ? | · | · | 12.7% | ? | 1.2%
COc1ccc(S(=O)(=O)N2CCN(C(=O)c3cc(-c4ccc(C)cc4)n[nH]3)CC2)cc1 | 5.6% | · | 1.6% | · | · | 4.7%
CCCCCOC(=O)c1ccc(Nc2nc(C(=O)OCC)nc3ccccc23)cc1 | · | · | 2.2%[59 µM] | · | · | -4.4%
COc1ccccc1N1CCN(C(=O)CSc2nc3ncnc(N)c3[nH]2)CC1 | -1.6% | -6.3% | -40.1%[12.7 µM] | -2.0% | 28.2µM* | -2.4%
Cc1ccc(S(=O)(=O)NCl)cc1 | 5.62µM* | · | ? | · | · | ·
COc1cc(/C=N/Nc2ccccc2)ccc1OC(=O)c1cccs1 | -7.9% | 2.2% | 28.2µM* | 6.9% | ? | -21.6%
Nc1ncc(S(=O)(=O)NCc2cccc(Cl)c2)cn1 | · | -2.3%[46 µM] | 5.9%[59 µM] | · | · | -0.9%
Cc1cc(C)nc(NC(=O)CSc2nnnn2-c2ccccc2)n1 | 11.1% | -4.9% | -8.1% | 6.2% | 7.08µM* | -18.7%
CC(=O)Nc1ccc(S(=O)(=O)N(C)CC(=O)Nc2ccccc2N2CCCC2)cc1 | · | · | 44.7µM* | · | · | ·
Cc1cc(C)c(OCCn2ccnc2)c(C)c1 | -6.5% | · | 2.8%[59 µM] | · | · | 17.7%
COc1ccccc1CN(C)CC(=O)Nc1cccc2ccccc12 | 17.4% | · | 50.1µM* | · | · | -0.4%
Cc1ccc(NC2=C(c3ccc(C(F)(F)F)cc3)C(=O)c3ccccc32)cc1C | · | · | 2.82µM* | · | · | -32.8%
CCCCNC(=O)NC1(C(F)(F)F)Oc2ccccc2O1 | 9.2% | -0.9% | ? | -14.3% | 0.2% | -4.9%
O=C(Nc1cccc(Br)c1)c1ccccc1-c1ccccc1 | 16.4% | -14.5% | 82.5%[59 µM] | -25.9% | ? | -1.2%
O=C(NC1CCSc2ccccc21)c1cc(S(=O)(=O)N2CCOCC2)ccc1F (stereo unspecified) | 21.3% | · | -6.9% | · | · | -7.7%
O=C(NC1CCSc2ccccc21)c1ccc(F)c(S(=O)(=O)N2CCOCC2)c1 (stereo unspecified) | 50.1µM* | · | · | · | · | 1.4%
Cn1nnc2c(N3CCCCC3)ncnc21 | · | 7.5%[46 µM] | -1.9%[59 µM] | · | · | -11.0%
CC(=O)Nc1ccc(S(=O)(=O)Nc2cc(S(=O)(=O)N3CCCCC3)ccc2O)cc1 | · | · | 28.2µM* | · | · | ·
